Results filed as inconclusive are left out. Activity calls are given as the source filed them. How the source made its calls, unless noted: active means hit-call score of the fitted dose curve at least 0.9, where 1 is the maximum; inconclusive means response in the unintended direction; inactive means score below 0.9.
What was measured:
[1] = target: Cellular tumor antigen p53 (Homo sapiens) (UniProt P04637); test: TOX21_p53_BLA_p2_ratio: Tox21 HCT-116 p53 Agonism Beta-lactamase Assay, Ratio, Phase 2 (AID 2283592)
In short: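 An inducible beta-lactamase reporter in HCT116 cells signals p53 pathway activation. After 16 h chemical exposure at 37C, cells load CCF4-AM substrate for 2 h at room temperature; activity is the cleaved/uncleaved emission ratio relative to DMSO.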

[2] = TOX21_p53_BLA_p3_viability: Viability Assessment in the Tox21 HCT-116 p53 Agonism Beta-lactamase Assay, Phase 3 (AID 2283593);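 further: cells exposed to compound for 16 h before reading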
In short: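 HCT-116 cells (4000/well) rested 5 h at 37C, then got DMSO compounds by pin tool (217-fold dilution) for 16 h at 37C, 5% CO2. After the bla read, CellTiter-Glo was added and luminescence read at 30 min, room temperature.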

[3] = target: Cellular tumor antigen p53 (Homo sapiens) (UniProt P04637); test: TOX21_p53_BLA_p3_ratio: Tox21 HCT-116 p53 Agonism Beta-lactamase Assay, Ratio, Phase 3 (AID 2283596)
In short: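 HCT116 p53-bla cells (4000/well) given compound in DMSO (217-fold dilution) after 5 h, incubated 16 h at 37C. CCF4-AM substrate 2 h at room temperature; 460/530 nm emission ratio, gain fitted against DMSO.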

[4] = TOX21_p53_BLA_p4_viability: Viability Assessment in the Tox21 HCT-116 p53 Agonism Beta-lactamase Assay, Phase 4 (AID 2283597);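 further: hits lower the luminescence signal meaning cytotoxicity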
In short: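 Compound exposure of HCT116 cells lasts 16 h at 37C, 5% CO2, with DMSO stocks diluted 217-fold. Cellular ATP is then quantified by CellTiter-Glo luminescence after 30 min at room temperature.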

[5] = target: Cellular tumor antigen p53 (Homo sapiens) (UniProt P04637); test: TOX21_p53_BLA_p5_ratio: Tox21 HCT-116 p53 Agonism Beta-lactamase Assay, Ratio, Phase 5 (AID 2283599)
In short: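 HCT-116 cells carrying a p53-inducible beta-lactamase reporter were seeded at 4000 cells/well and dosed after 5 h with compound in DMSO (217-fold dilution). After 16 h at 37C, CCF4-AM substrate was added for 2 h, and the 460/530 nm emission ratio was scored as gain-of-signal versus DMSO.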

[6] = TOX21_p53_BLA_p5_viability: Viability Assessment in the Tox21 HCT-116 p53 Agonism Beta-lactamase Assay, Phase 5 (AID 2283600)
In short: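 Counter-readout for cytotoxicity: ATP-dependent luminescence from CellTiter-Glo, read in the beta-lactamase wells after 30 min at RT, following a 16 h compound exposure at 37C.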

[7] = target: Cellular tumor antigen p53 (Homo sapiens) (UniProt P04637); test: TOX21_p53_BLA_p4_ratio: Tox21 HCT-116 p53 Agonism Beta-lactamase Assay, Ratio, Phase 4 (AID 2283601)
In short: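 HCT116 cells carrying an inducible beta-lactamase reporter were plated at 4000 cells/well, rested 5 h, then exposed to compounds in DMSO (217-fold dilution) for 16 h at 37C. CCF4-AM substrate was loaded 2 h at room temperature; 460/530 nm emission ratio scored gain-of-signal versus DMSO.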

[8] = CCTE_Harrill_HTTr_Viability_MCF7: CCTE's 6-hour Cell Viability Assessment for the High-Throughput Transcriptomics (HTTr) Platform, in MCF-7 cells cultured in DMEM + 10% fetal bovine serum, Harrill Lab (AID 2284010; active means hit-call score of the fitted dose curve at least 0.9, where 1 is the maximum; inactive means score below 0.9)
In short: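 MCF-7 cells in DMEM + 10% FBS, 384-well, exposed 6 h to an eight-point dilution series. Membrane integrity scored by high-content imaging of propidium iodide exclusion; bidirectional fit versus DMSO.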

[9] = CCTE_Harrill_HTTr_Apoptosis_MCF7: CCTE's 6-hour Apoptosis Assessment for the High-Throughput Transcriptomics (HTTr) Platform, in MCF-7 cells cultured in DMEM + 10% fetal bovine serum, Harrill Lab (AID 2284011; active means hit-call score of the fitted dose curve at least 0.9, where 1 is the maximum; inactive means score below 0.9)
In short: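 Cells are dosed with test chemicals at eight concentrations and imaged 6 hours later for caspase-3/7 activity using a green fluorogenic detection reagent. Activity is fitted in both directions against DMSO controls.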

[10] = CCTE_Harrill_HTTr_CellCount_MCF7: CCTE's Cell Proliferation Assessment for the High-Throughput Transcriptomics (HTTr) Platform, Harrill Lab (AID 2284012);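 further: cells exposed to compound for six hours; intended direction is loss of nuclei count meaning fewer cells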
In short: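 MCF7 cells exposed 6 hours to an eight-point dilution series; Hoechst-stained nuclei counted by high-content imaging. Bidirectional curve fitting against DMSO baseline.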

Measured: AC50

Sequence of Cellular tumor antigen p53 (Homo sapiens) (P04637 whole entry, looked up): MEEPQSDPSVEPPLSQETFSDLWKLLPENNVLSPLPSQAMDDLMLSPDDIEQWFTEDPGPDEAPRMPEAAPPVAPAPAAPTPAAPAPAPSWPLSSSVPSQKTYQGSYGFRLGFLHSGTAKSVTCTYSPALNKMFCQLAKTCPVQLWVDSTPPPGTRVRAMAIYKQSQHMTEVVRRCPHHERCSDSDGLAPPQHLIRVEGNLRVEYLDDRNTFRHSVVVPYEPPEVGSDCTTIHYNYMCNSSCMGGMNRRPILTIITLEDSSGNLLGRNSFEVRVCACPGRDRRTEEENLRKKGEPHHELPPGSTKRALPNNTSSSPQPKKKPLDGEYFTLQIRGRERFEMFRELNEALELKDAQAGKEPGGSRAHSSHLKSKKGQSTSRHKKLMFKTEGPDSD

O=C(O)Cc1ccc(-c2ccccc2)cc1
not listed: [8] | [9] | [10]
inactive: all other assays above

C[C@H](O)[C@H](O)[C@H]1CNc2nc(N)[nH]c(=O)c2N1
not listed: [8] | [9] | [10]
inactive: all other assays above

COCC(O)CO (stereo not drawn)
not listed: [8] | [9] | [10]
inactive: all other assays above

C=C1/C(=C\C=C2/CCC[C@]3(C)[C@@H]([C@H](C)OCCC(C)(C)O)CC[C@@H]23)C[C@@H](O)C[C@@H]1O
inactive: [2] | [4] | [6]
active: [1] 12.7 µM | [3] 14.3 µM | [5] 13.5 µM | [7] 9.97 µM

c1ccc([C@H]2CN3CCSC3=N2)cc1
inactive: all assays above

Nc1c2c(nc3ccccc13)CCCC2
inactive: all assays above

From PubChem BioAssay (EPA / NIEHS)
